Molecules are shown by their SMILES. Hit rate of the full screen: of about 310,000 compounds, about 2,200 (0.71%) showed an effect of 50% or more. The effect is printed as a negative number. The list comes from a sample in which strong results are over-represented; it also holds similar structures and randomly drawn compounds.

Chain of human ether-à-go-go-related gene (hERG) potassium channel (Q12809 whole entry, looked up): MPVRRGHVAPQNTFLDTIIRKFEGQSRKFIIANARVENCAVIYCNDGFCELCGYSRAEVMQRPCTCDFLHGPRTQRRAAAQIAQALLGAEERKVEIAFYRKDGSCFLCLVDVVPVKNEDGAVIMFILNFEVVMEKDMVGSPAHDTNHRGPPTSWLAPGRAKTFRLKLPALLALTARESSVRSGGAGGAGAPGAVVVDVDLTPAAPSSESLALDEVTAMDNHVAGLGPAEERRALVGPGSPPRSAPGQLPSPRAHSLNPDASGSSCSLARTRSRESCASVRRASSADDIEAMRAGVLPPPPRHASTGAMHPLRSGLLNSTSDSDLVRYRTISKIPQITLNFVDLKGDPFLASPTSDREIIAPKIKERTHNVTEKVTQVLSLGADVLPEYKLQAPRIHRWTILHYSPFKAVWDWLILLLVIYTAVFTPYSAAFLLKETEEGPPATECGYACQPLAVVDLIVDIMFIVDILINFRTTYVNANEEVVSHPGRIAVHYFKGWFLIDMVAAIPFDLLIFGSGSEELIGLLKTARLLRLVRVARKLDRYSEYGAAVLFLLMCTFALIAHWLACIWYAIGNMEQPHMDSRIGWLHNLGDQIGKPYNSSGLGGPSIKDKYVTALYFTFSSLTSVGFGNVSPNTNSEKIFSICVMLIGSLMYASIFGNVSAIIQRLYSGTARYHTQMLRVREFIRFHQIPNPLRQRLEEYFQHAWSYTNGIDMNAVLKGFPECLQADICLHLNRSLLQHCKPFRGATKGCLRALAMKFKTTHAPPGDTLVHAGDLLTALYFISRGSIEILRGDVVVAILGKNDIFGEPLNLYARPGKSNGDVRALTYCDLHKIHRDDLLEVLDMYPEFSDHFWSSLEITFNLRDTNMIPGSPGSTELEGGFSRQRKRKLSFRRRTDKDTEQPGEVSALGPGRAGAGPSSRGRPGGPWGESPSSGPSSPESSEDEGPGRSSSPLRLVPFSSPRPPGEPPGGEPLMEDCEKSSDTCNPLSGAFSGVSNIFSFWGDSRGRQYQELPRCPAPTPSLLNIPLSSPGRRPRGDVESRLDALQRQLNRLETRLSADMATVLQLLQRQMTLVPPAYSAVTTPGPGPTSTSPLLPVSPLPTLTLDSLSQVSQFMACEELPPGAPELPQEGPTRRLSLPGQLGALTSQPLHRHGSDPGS

This experiment addresses human ether-à-go-go-related gene (hERG) potassium channel (human, UniProt Q12809). Nature of the experiment: primary screen, population patch clamp on CHO cells stably expressing hERG; higher = less effect of the substance.
On to `CC(C)(C)C(=O)N1NC(=Nc2ccccc2)SC1(C)C`, for which the “hERG current change (%, negative = inhibition) at 1uM” value was 7.38%.

As for `COc1cccc(NC(=O)NCCN2CCCCC2)c1`, the “hERG current change (%, negative = inhibition) at 1uM” value is reported as 4.59%.

For `Nc1c(Sc2ccccc2)c(=O)[nH]c(=O)n1Cc1ccccc1`, the “hERG current change (%, negative = inhibition) at 1uM” value is given as -13.3%.

As to `CC(=O)N/N=C/c1cc(C)n(-c2ccc(Br)cc2)c1C`, the “hERG current change (%, negative = inhibition) at 1uM” value is 1.14%.

With `CCN1CCN(c2ccc(S(=O)(=O)N3CCCCC3)cc2NC(=O)/C=C/c2ccc([N+](=O)[O-])cc2)CC1`, the “hERG current change (%, negative = inhibition) at 1uM” value is 6.53%.

For `CCOC(=O)C1CCCN(c2c(N3CCN(c4cccc(Cl)c4)CC3)c(=O)c2=O)C1` (centres unmarked), the “hERG current change (%, negative = inhibition) at 1uM” value is -54.1%.

Take `O=C(NCc1ccco1)c1scc2c1OCCO2`: the “hERG current change (%, negative = inhibition) at 1uM” value was determined as 6.64%.

With `CCc1cc(C(c2ccc(F)cc2)N2CCOCC2)c(NC(=O)c2ccccc2)s1` (centres unmarked), the “hERG current change (%, negative = inhibition) at 1uM” value is 11.2%.

As for `CCOc1ccc(CN(C)CC(=O)NCc2ccccc2)cc1`, the “hERG current change (%, negative = inhibition) at 1uM” value is on record as -82.3%.

On to `COc1cc(/C=c2\sc3n(c2=O)CCCN=3)ccc1O`, for which the “hERG current change (%, negative = inhibition) at 1uM” value is 13.5%.

For `COc1cccc(-c2cccc(NC(=O)C3CCN(Cc4cccc(C)n4)CC3)c2)c1`, the “hERG current change (%, negative = inhibition) at 1uM” value turned out to be -46.7%.

In the case of `COc1ccc(C(=O)N2CCN(CCc3ccccn3)CC2)cc1.Cl`, the “hERG current change (%, negative = inhibition) at 1uM” value is given as -66.6%.

Turning to `N=c1c(S(=O)(=O)c2ccccc2)cc2c(=O)n3ccccc3nc2n1CCCN1CCOCC1`, the “hERG current change (%, negative = inhibition) at 1uM” value is -42.5%.

In the case of `COc1ccc(/C=N/NC(=O)c2ccc(Br)cc2)cc1CN1CCOCC1`, the “hERG current change (%, negative = inhibition) at 1uM” value came out at -23.8%.

For the compound `COc1ccc(C(=O)N2CCN(c3ccc(F)cc3)CC2)cc1S(=O)(=O)NC1CC1`, the “hERG current change (%, negative = inhibition) at 1uM” value is on record as -17.3%.

Consider `O=C(Nc1ccc2oc(-c3ccncc3)nc2c1)c1ccccc1F`, for which the “hERG current change (%, negative = inhibition) at 1uM” value is listed as 7.55%.

For `C=CCNc1nc(N2CCCC2)nc2ccccc12`, the “hERG current change (%, negative = inhibition) at 1uM” value is -66%.

With `O=[N+]([O-])c1ccc(OCC(O)CN(CCO)CCO)cc1` (centres unmarked), the “hERG current change (%, negative = inhibition) at 1uM” value is on record as -16.9%.

For `Cn1c(N)c(C(=O)COc2ccc(Cl)cc2Cl)c(=O)n(C)c1=O`, the “hERG current change (%, negative = inhibition) at 1uM” value came to 12.3%.

`CC(C)(C)c1ccc(C(=O)N2CCN(CCNC(=O)C(=O)NCc3ccccc3)CC2)cc1`: the “hERG current change (%, negative = inhibition) at 1uM” value was -8.22%.

Turning to `Cc1[nH]c2ccccc2c1C(=O)CSc1nc2cc(S(=O)(=O)N3CCCCC3)ccc2o1`, the “hERG current change (%, negative = inhibition) at 1uM” value is 9.62%.

For the compound `O=C(Nc1ccc2c(c1)OCCO2)C1CCN(C(=O)c2ccc(Cl)cc2)CC1`, the “hERG current change (%, negative = inhibition) at 1uM” value was 3.04%.

For `O=S(=O)(Nc1ccc(-c2ccc3nncn3n2)cc1)c1cccc(F)c1`, the “hERG current change (%, negative = inhibition) at 1uM” value turned out to be 14.1%.

On to `CCCCN(CC)CCNC(=O)c1cc2c(=O)[nH]c3ccccc3c2n1C`, for which the “hERG current change (%, negative = inhibition) at 1uM” value is 11.5%.

`CC(C)OCCCn1c(=NC(=O)c2ccncc2)c(C#N)cc2c(=O)n3ccccc3nc21`: the “hERG current change (%, negative = inhibition) at 1uM” value is -63.4%.

For `COc1ccc2c(c1)N1CCN=C1N2C.Cl`, the “hERG current change (%, negative = inhibition) at 1uM” value is 5.26%.

These data come from article PMC4336329 (PLoS ONE, 2015).
